Assay outcomes deposited in PubChem BioAssay by National Center for Advancing Translational Sciences (NCATS).
The sample as a whole holds a higher share of hits than the screen did.
Cycloheximide cs = affects cycloheximide protein synthesis inhibition readout, counter-screen. cell reporter, cycloheximide protein synthesis inhibition counterscreen. max response, %. hit rate 12% among 300,000; in the data active = max response mostly above about 13%, no sharp cut-off; inactive = mostly below about 14%; note: read at 38.3 µM for the half of the compounds with a filed dose; 0% is about no effect
RE007 growth inh = less growth of the S. pombe RE007 Vpr strain | Potency, µM (titrated, usually from 92.2 µM), for inactives: top-dose activity change, negative = less growth, actives largely listed as inhibitors | S. pombe RE007 Vpr strain, BacTiter-Glo ATP luminescence, 24 h | hit rate 0.21% among 360,000; active = well fitted falling curve with a large enough effect; inconclusive = small, poorly fitted or top-dose-only effect; inactive = no such curve, though single readings can be large or run the other way; note: potency is the fitted concentration of half-maximal effect; % is set by controls: 0 for no effect and ±100 for the full control effect; nearly all actives have a fitted effect of over 50% in size
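Fission yeast strain RE007, carrying one chromosomally integrated HIV-1 vpr copy, was seeded at OD 0.01 in PMG+AL medium with 23 nL pinned compound. After 24 h at 30 °C and 99% humidity, viability was read by BacTiter-Glo luminescence.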
LmPK inh = LmPK (Leishmania mexicana) enzyme inhibition; hit rate 0.37% among 290,000; Potency, µM (doses to about 57.5 µM), for the others: at the highest dose activity change, negative = inhibition, usual class: inhibitors; purified LmPK, Kinase-Glo ATP luminescence, 1 h; Q27686; note: potency is the fitted concentration of half-maximal effect; % is set by controls: 0 for no effect and ±100 for the full control effect
Target sequence (Q27686 whole entry, looked up): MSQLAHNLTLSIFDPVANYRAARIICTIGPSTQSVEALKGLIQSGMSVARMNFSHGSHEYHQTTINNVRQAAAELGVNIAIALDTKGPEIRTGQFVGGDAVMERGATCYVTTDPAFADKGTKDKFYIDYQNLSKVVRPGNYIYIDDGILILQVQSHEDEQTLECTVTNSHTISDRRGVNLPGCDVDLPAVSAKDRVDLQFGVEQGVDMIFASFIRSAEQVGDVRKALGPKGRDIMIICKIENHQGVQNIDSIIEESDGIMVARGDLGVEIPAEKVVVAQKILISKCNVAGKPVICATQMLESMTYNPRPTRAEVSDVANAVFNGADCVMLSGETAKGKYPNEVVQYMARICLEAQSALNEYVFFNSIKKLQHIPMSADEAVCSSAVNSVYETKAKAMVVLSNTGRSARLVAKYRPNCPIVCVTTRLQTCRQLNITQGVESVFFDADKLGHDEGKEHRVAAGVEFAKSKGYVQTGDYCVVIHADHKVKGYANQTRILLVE
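Pyruvate kinase activity monitored as ATP production (luciferase luminescence). Conditions: 0.1 nM enzyme, 0.5 mM PEP, 0.1 mM ADP, 1 h, RT; normalized against uninhibited and no-enzyme wells.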
TbPYK inhibitor = blocks Trypanosoma brucei pyruvate kinase; Q57TT1; TbPYK enzyme, Kinase-Glo Plus ATP luminescence, 45 min; Potency, µM (top dose mostly 76.8 µM), for inactives: top-dose activity, negative = inhibition, most hits filed as inhibitors; hit rate 0.12% among 410,000; AID 624173; note: potency is the fitted concentration of half-maximal effect; % is set by controls: 0 for no effect and ±100 for the full control effect; nearly all actives have a fitted effect of over 50% in size
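TbPYK + substrate in 50 mM TEA pH 7.2, 100 mM KCl, 10 mM MgCl2, 0.05% BSA, 0.01% Tween-20; cpd pinned; ADP 130 uM final; 45 min RT; Kinase-Glo Plus 10 min; luminescence endpoint.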
Shiga inhibitor = blocks Shiga toxin action in Vero cells; Vero cells, Shiga toxin protein synthesis inhibition reporter; inhibition, % at 38.7 µM; hit rate 9.2% among 290,000; AID 2315; in the data active = inhibition mostly above about 28%, no sharp cut-off; inactive = mostly below about 43%; note: 0% is about no effect
Giardia FBPA inh = inhibitors of Giardia lamblia fructose-1,6-bisphosphate aldolase; A8B2U2; purified Giardia FBPA; Potency, µM (doses to about 59.6 µM), for the others: at the top dose activity, negative = inhibition, usual class: inhibitors; hit rate 0.71% among 290,000; AID 2451; note: potency is the fitted concentration of half-maximal effect; % is set by controls: 0 for no effect and ±100 for the full control effect; nearly all actives have a fitted effect of over 55% in size
Target sequence (A8B2U2 whole entry, looked up): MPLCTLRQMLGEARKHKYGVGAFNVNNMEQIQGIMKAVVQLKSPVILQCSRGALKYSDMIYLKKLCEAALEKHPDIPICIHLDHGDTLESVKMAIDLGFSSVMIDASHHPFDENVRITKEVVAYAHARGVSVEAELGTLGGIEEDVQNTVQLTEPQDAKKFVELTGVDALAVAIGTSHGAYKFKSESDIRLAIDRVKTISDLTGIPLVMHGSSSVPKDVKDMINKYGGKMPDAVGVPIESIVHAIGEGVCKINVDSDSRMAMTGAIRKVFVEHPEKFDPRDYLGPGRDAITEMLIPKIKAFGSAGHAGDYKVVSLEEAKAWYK
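Giardia FBPA (40 nM reagent) was preincubated 10 min at RT with compound (up to 57.5 uM final), then substrate plus GAPDH/TPI/NAD/arsenate coupling system with diaphorase/resazurin was added; resorufin fluorescence (525/598 nm) was read after 20 min.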
* = called active by the depositor; ? = inconclusive; . = not tested or not shown; [ ] = another dose, or the depositor's remark. Unless noted, calls come from the whole dose curve; as a rule, active = well fitted curve in the direction sought with a large enough effect; inconclusive = small, poorly fitted or top-dose-only effect, or another doubt; inactive = no such curve, though single readings can be large; an effect the other way counts as inactive or inconclusive.

SMILES | Cycloheximide cs | RE007 growth inh | LmPK inh | TbPYK inhibitor | Shiga inhibitor | Giardia FBPA inh
CC1CC=CC2C1C(=O)N(Cc1ccccc1)C2c1ccc2ccccc2c1C=Cc1ccccc1 (configuration not stated) | 6.3 | . | . | . | 8.5 | 2.2%
CC(C)(C)c1csc(NC(=O)c2cccnc2)n1 | 12.8* | -12.2% | -11.2% | -0.6% | 16.7 | -0.5%
CC(=O)Nc1cccc(-c2csc(Nc3ccccn3)n2)c1 | 44.5* | 2.3% | -9.2% | 0.0% | 90.3* | -1.1%
Cc1[nH]c2ccccc2c1-c1csc(N)n1 | -2.8 | 1.1% | -3.3% | -10.0% | 7.0 | -29.7%
CC(C)COc1ccc(C(=O)N2CCCCC2CCN2CCCCC2)cc1 (configuration not stated) | . | . | . | -7.6% | . | .
O=C(O)c1ccccc1-c1ccccc1C(=O)Nc1ccc(-c2nc3cc(Cl)ccc3o2)cc1 | 26.4* | 11.2% | 2.8% | 3.7% | 62.4* | 20.7%
COc1ccc(C(=O)N/N=C/c2ccc(OC)c(CN3CCN(c4ccc(F)cc4)CC3)c2)cc1 | -1.7 | -7.4% | 0.9% | 4.5% | -2.0 | 6.3%
CCOC(=O)c1cc2c(nc1N)CCCC2 | 10.3 | -18.0% | 0.3% | 8.7% | 20.3 | 2.2%
Cc1ccc(N(CC(=O)N2CCN(c3cccc(C)c3C)CC2)S(=O)(=O)c2c(C)nn(C)c2C)cc1 | . | . | . | 3.3% | . | .
O=C(c1cc(-c2ccccc2)on1)N1CCc2ccccc2C1 | -0.6 | -11.6% | 0.1% | 0.0% | -6.0 | -0.7%
O=C(Nc1ccc2c(c1)OCCO2)C(=O)NC1CC1 | 29.2* | -4.4% | -3.9% | -5.7% | 80.4* | -5.2%
Cc1ccccc1NC(=O)C1Cc2ccccc2C(=O)O1 (configuration not stated) | 14.3* | -0.8% | -1.2% | -1.4% | 17.3 | 1.8%
CC(=O)c1ccc2c(c1)C1C=CCC1C(c1ccncc1)N2 (configuration not stated) | 18.3* | 1.8% | -3.7% | -14.3% | 96.8* | ?
CC(=O)c1cc(-c2ccc(F)cc2)n(CC(=O)NCc2ccc(C)cc2)c1C | . | . | . | 1.9%[15.4 µM] | . | .
O=C(CCCCn1c(=O)c2ccccc2n(CC(=O)Nc2cccc(F)c2)c1=O)NCCc1ccccc1 | . | . | . | -1.7% | . | .
Cc1cc(Nc2ccccc2O)nc(C)n1 | . | . | . | 2.0% | . | .
CCOc1ccc(-c2cc(NC(=O)Nc3ccccc3C(F)(F)F)c(C(=O)OC)s2)cc1 | . | . | . | -10.2% | . | .
Cc1ccc(NC(=O)CN2C(=O)C(=O)N(C3CCCC3)C2=O)c(Cl)c1 | . | -6.1% | . | 5.9% | . | .
COc1ccc(S(=O)(=O)c2cn(C)c3cc(N4CCCC4)c(F)cc3c2=O)cc1 | . | . | . | 3.7% | . | .
Cc1ccc(NC(=O)c2c(C)oc3ccc(O)c(CN4CCN(Cc5ccccc5)CC4)c23)cc1 | . | . | . | -1.2% | . | .
Cc1ccc2c(c1)/C(=N/OS(=O)(=O)c1ccccc1)CCS2 | . | -2.9% | . | -14.4% | . | .
CCOc1ccc(-c2nc(C#N)c(NCCCOC)o2)cc1 | . | . | . | 0.7% | . | .
Nc1nc(N2CCN(c3ccccn3)CC2)nc2ccccc12 | 42.8* | . | -6.6% | 1.6% | 89.4* | -6.7%
COc1cc(C(=O)Nc2cc(C)c(O)c(-c3nc4ccccc4s3)c2)cc(OC)c1OC | . | . | . | 5.8% | . | .
N#Cc1ccc(Nc2nc(-c3ccccc3)cs2)cc1 | . | ? | . | 0.9% | . | .
SMILES | Cycloheximide cs | RE007 growth inh | LmPK inh | TbPYK inhibitor | Shiga inhibitor | Giardia FBPA inh
CCN=C1NN=C(c2cc(C)n(Cc3ccco3)c2C)CS1 | 86.6* | -12.4% | -15.2% | 9.8% | 138.4* | -0.3%
Cc1nc(/C(N)=N/OC(=O)c2cccc(Cl)c2)c(C(F)(F)F)o1 | 11.3* | 8.6% | -7.2% | 1.0% | 36.7 | 1.1%
CCOC(=O)c1c(C)[nH]c(CCC(=O)Nc2c(C)cccc2CC)c1C | . | . | . | -4.6% | . | .
O=C(N/N=C/c1ccc(O)cc1)Nc1cccc2nsnc12 | 39.9* | -12.1% | 1.8% | 0.5% | 93.8* | -15.0%
CC(C)(C)c1nnc(NC(=O)Nc2ccc(Cl)cc2)s1 | 15.2 | -6.2% | 1.0% | -13.6% | 29.0* | -0.7%
O=C1C2CC=C(Cl)CC2C(=O)N1CCc1c[nH]c2ccccc12 (configuration not stated) | 21.6* | 4.0% | 5.4% | -10.9% | 46.6* | -1.2%
O=C(C[N+]12CCC(CC1)C(CO)C2)c1ccc(Br)cc1 (configuration not stated) | 7.3* | -11.8% | 4.1% | 0.6% | 26.8 | 3.0%
CC(C)(C)c1csc(NC(=O)Cc2cccs2)n1 | 32.6* | 5.2% | 0.2% | -2.8% | 61.3* | -15.0%
CC1=CC[C@@]2(CO)COC(c3ccccc3O)C1C2 (some centres not stated) | . | . | . | . | . | -3.0%
Cc1ccc(NC(=O)Cn2c(=O)n(CCC(=O)N3CCc4ccccc4C3)c(=O)c3ccccc32)c(C)c1 | . | . | . | 1.5% | . | .
COc1cc(/C=N\NC(=O)c2ccccc2F)ccc1Oc1ccc([N+](=O)[O-])cn1 | 15.8* | -1.8% | 1.8% | -4.6% | 36.2 | -8.6%
COC(=O)C(C)n1cnc2c(cnn2-c2ccc(Cl)cc2)c1=O (configuration not stated) | 54.3* | -15.1% | 1.9% | -4.1% | 69.4* | 14.8%
O=C(O)C1CCCCC1C(=O)Nc1ccc2c(c1)OCCO2 (configuration not stated) | 34.4* | 2.6% | 3.1% | 3.7% | 102.4* | 4.3%
C/C(=N\NC(=O)c1cccc(F)c1)c1ccc(NC(=O)Cc2ccccc2)cc1 | 41.6* | 13.1% | -1.0% | -4.7% | 48.5* | .
Cc1cc(C)nc(Nc2n[nH]c(-c3ccccc3C)n2)n1 | 42.1* | -24.7% | -2.4% | 3.8% | 100.3* | -6.5%
COc1ccc(CN2CCN(Cc3ccccc3)C(CCO)C2)cc1OC (configuration not stated) | -1.6 | 20.5% | 7.2% | 0.2% | -2.8 | 4.7%
CCOC(=O)CSc1nc(C)cc(C)c1C#N | -1.0 | -0.8% | 6.2% | ? | -12.4 | -4.5%
COc1ccccc1C1=NC(c2ccc(C)cc2)N=C1C (configuration not stated) | 38.7* | -14.1% | 0.7% | 9.1% | 130.8* | 0.5%
Cc1c(Cl)cccc1NC(=O)Nc1nnc(N(C)Cc2ccccc2)s1 | . | . | . | 0.4% | . | .
N/C(=N\OC(=O)COc1ccc(Br)cc1)c1cccnc1 | 15.3 | 4.4% | 1.2% | 4.3% | -8.8 | 6.1%
Cn1c(=O)c2c(nc(SCC(=O)O)n2Cc2cc3c(cc2Cl)OCO3)n(C)c1=O | 7.0 | 2.4% | -7.9% | 25.1µM* | -21.5 | -16.0%
CCOC(=O)N1CCN(Cc2nc(N)nc(Nc3ccc(OC)cc3)n2)CC1 | 6.1 | -6.4% | -5.3% | -0.8% | -18.2 | -12.8%
Cc1ccc(Nc2nc(-c3sc(NC(=O)c4ccco4)nc3C)cs2)cc1 | 19.6* | 5.2% | -4.1% | -19.2% | 35.9 | -22.4%
CCS(=O)(=O)c1ccc2oc(Nc3cccc(OC)c3)nc2c1 | 19.9* | -0.2% | -11.5% | -26.9% | 40.9 | -19.3%
COc1ccc(Cl)cc1NC(=O)Nc1cnccn1 | -0.8 | -3.2% | -0.2% | 3.9% | -7.6 | 4.5%
